# FXIIa inh mix: factor XIIa (human) inhibition, mixture screen; P00748; purified FXIIa, fluorogenic substrate, pooled mixtures; inhibition, % at 5 µM; 0.2% of 62,000 active;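 note: 0% = enzyme without compound and 100% = no enzyme blank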
# D1 mod: allosterically modulates the human D1 dopamine receptor; P21728; B-score at 10 µM; 5.9% of 58,000 active; HEK293 D1, CRE-luciferase, dopamine EC30 potentiation; actives deviate in either direction;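 active = luminescence count or its row- and column-corrected plate score outside the 99.7% band of the plate's sample wells, on either side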
# M1 antagonist: blocks the rat M1 muscarinic receptor response to acetylcholine; P08482; CHO-M1 cells, Fluo-4 calcium, ACh EC80 antagonist mode; active compounds read low; B-score at 10 µM; 3.4% of 64,000 active; AID 628;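 active = calcium fluorescence response, raw or row-and-column corrected B-score, differing from the plate sample mean either way at a set confidence level, mostly lower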
# Target sequence (P08482 whole entry, looked up): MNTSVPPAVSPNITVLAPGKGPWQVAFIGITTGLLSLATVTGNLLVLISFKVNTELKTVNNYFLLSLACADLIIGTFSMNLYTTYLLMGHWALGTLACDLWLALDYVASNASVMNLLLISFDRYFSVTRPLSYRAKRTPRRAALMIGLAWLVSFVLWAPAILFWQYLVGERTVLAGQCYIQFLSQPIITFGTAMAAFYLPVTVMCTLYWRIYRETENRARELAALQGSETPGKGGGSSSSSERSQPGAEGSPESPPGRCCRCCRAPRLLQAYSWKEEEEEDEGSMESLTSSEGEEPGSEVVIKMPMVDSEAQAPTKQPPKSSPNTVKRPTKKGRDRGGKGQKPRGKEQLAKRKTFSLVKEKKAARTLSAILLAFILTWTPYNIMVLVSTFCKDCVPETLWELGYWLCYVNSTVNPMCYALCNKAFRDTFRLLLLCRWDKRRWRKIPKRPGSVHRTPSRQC
# FXIa inh mix: inhibitors of human coagulation factor XIa, pooled mixtures; P03951; purified FXIa, fluorogenic substrate; inhibition, % at 5 µM; 0.19% of 62,000 active;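 note: each value is inhibition by a whole ten-compound pool holding the compound; 0% = enzyme with no mixture and 100% = wells lacking enzyme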
# M1 agonist: M1 muscarinic receptor agonism; 3% of 64,000 active; AID 626; B-score at 10 µM; CHO-M1 cells, Fluo-4 calcium fluorescence, agonist mode; active compounds read high;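 active = fluorescence rise, raw or as B-score row- and column-corrected plate score, outside the 99.7% band of its plate's samples, either direction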
# hDAT+cocaine: modulates human dopamine transporter uptake under cocaine | B-score at 10 µM | 1.3% of 110,000 active | LLC-PK1 hDAT cells, [14C]-dopamine uptake with cocaine IC80; actives deviate in either direction | Q01959 | AID 449768;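 active = Z score or B-score, a plate-position-corrected score, falls beyond the plate's 99.7% confidence bounds, in either direction; inactive = both scores lie inside the 99.7% bounds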;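 note: scored against the spread of the other compound wells on the same plate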
# M1 agonist conf: rat M1 muscarinic agonism, confirmation; shares compounds with M1 agonist; CHO-M1 cells, Fluo-4 calcium fluorescence, agonist mode; actives lie on both sides; fluorescence change (max-min) at 10 µM; 19% of 1,700 active;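 active = fluorescence change differs from the solvent-only DMSO control mean at a set confidence level in both duplicate runs; inconclusive = differs from solvent-only control mean in just one of two runs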;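 note: an EC20 dose of acetylcholine follows compound addition during the same imaging run; raw fluorescence intensity difference in instrument units with no normalization to controls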
# M4 agonist ctr: counter-screen for M1 agonists: activity at rat M4 receptor | shares compounds with M1 agonist | CHO M4/Gqi5 cells, Fluo-4 calcium fluorescence, agonist mode; actives lie on both sides | fluorescence change (max-min) at 10 µM | 9% of 1,700 active;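 active = fluorescence change differing from the plate's solvent-only control wells at 99.7% confidence in both duplicates, whether higher or lower; inconclusive = differs from solvent controls in only one of two duplicates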
# Starred values were filed as active, the others as inactive; ? = inconclusive; · = no result given. The list is not random: actives were taken first. Their share in the collection is about 7.4%. Cut-off read from the data, not from the text of the source, unless noted: active = inhibition above about 20% (passing the limit was not always enough); inactive = the rest.
SMILES,FXIIa inh mix,D1 mod,M1 antagonist,FXIa inh mix,M1 agonist,hDAT+cocaine,M1 agonist conf,M4 agonist ctr
CC(=O)Nc1ccc(OCC(O)CN2CCN(c3ccc(C)c(Cl)c3)CC2)cc1 (configuration not stated),8,-2.6*,-2.2,4,1.9*,1,-1.2,-32
O=C(NCc1ccco1)C(c1ccco1)N(C(=O)Cn1nnc2ccccc21)c1ccc2c(c1)CCC2 (configuration not stated),6,0.9,0.75,4,2.8,1.6,·,·
CCC(C)(C)n1nnnc1CN(Cc1cc2cc(OC)ccc2[nH]c1=O)C1CCCC1,0,·,-0.28,2,2.6*,2.4,-3.2,-17
O=C(/C=C/c1cccs1)c1cc(Br)ccc1OC(=O)N1CCOCC1,·,·,·,·,·,0.15,·,·
O=C(Nc1ccccc1O)c1cc(S(=O)(=O)N2CCOCC2)ccc1Cl,-18,-0.38,0.71,11,0.38,0.76,·,·
Cc1cc(C)c(-c2cc(NC(=O)CSc3n[nH]c(N)n3)n(-c3ccccc3)n2)cc1C,·,·,·,·,·,3.3*,·,·
COCCn1c(-c2ccccc2)nc2oc3ccccc3c(=O)c2c1=O,0,0.5,0.066,15,2.4*,-0.45,-25*,-96*
COc1cccc(C2C=C(c3ccc(Br)s3)Nc3ncnn32)c1OC (configuration not stated),8,-0.68,-0.96,2,18*,0.6,170*,156*
CCOC(=O)c1sc(C)c2c(=O)n(CCc3ccccc3)nnc12,·,·,·,·,·,-0.52,·,·
CCCCCC(=O)Nc1ccc(N2CCN(S(C)(=O)=O)CC2)cc1,4,-0.18,-0.42,0,-2.3*,-0.88,-0.16,-15
Cc1cccc(-c2noc(CCCC(=O)Nc3cccnc3)n2)c1,4,·,-0.0022,-2,-0.46,·,·,·
Cc1cc2nc(-c3ccc(SCC(=O)N4CCN(C(=O)c5ccco5)CC4)nc3)[nH]c2cc1C,2,·,-0.58,11,0.59,0.072,·,·
O=C(Nc1cccnc1)C1CC(c2ccc(Cl)c(Cl)c2)=NO1 (configuration not stated),0,·,0.63,1,-2.6*,0.2,-10,-39
CCCC(=O)N1CCN(c2ccc(NC(=O)c3cc4ccccc4o3)cc2Cl)CC1,1,-2.7,-1.6,-1,6.9*,1.8,-17,-34
Cc1ccccc1OCC1Cn2c(nc3c2c(=O)[nH]c(=O)n3C)O1 (configuration not stated),-15,0.58,0.031,0,0.023,-0.33,·,·
Cc1ccc2nc(-c3ccccn3)cc(C(=O)N3CCN(c4ncccn4)CC3)c2c1,2,2.5,-2.1,2,3.6*,-0.35,-1.9,-22
CCCOc1nc2c(c(=O)n(C)c(=O)n2C)n1Cc1cccc2ccccc12,4,-0.95,-0.7,9,3.6*,1.4,?,-32
CC(=O)c1c(C)[nH]c(C(=O)OCc2nnc(-c3ccccc3)o2)c1C,-1,-0.98,-0.2,1,2.8*,0.14,?,-70*
Cc1ccc2[nH]c(=O)c(CN(Cc3ccccc3Cl)C(=O)N3CCOCC3)cc2c1,21,-0.37,0.44,-5,2.2*,0.73,-29*,-82*
CCC(C)N1CCCCC1C(=O)Nc1c(C)cc(C)cc1C (configuration not stated),·,·,·,·,·,-0.43,·,·
CCOc1ccccc1N1CCN(C(=O)C(F)(F)F)CC1,·,·,·,·,·,0.4,·,·
O=C1CC(c2ccco2)CC(O)=C1C=Nc1ccc(Br)cc1 (configuration not stated),·,·,·,·,·,0.068,·,·
Cn1c(Cn2c(=O)sc3ccccc32)nnc1SCc1cccnc1,-2,0.78,-0.85,3,0.65,0.67,·,·
CCOC(=O)C1CCCN(c2ncnc3c2cnn3-c2cccc(C)c2)C1 (configuration not stated),9,·,-2.2*,6,33*,0.64,282*,-27
COCCCN(C(=O)Nc1cccc(Cl)c1)C(C)c1ccccn1 (configuration not stated),·,·,·,·,·,-0.77,·,·

# From PubChem BioAssay
